In PubChem BioAssay (NCI) one finds growth data, which are given here for 15 molecules.

This is part of a sample that, as a whole, favours compounds with a hit. Of some 83,000 tested, about 20% had one in any assay.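 The endpoint reported here, percent growth, reads 100 for growth as untreated, 0 for no net growth and -100 for all cells dead.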 A number with no mark means an inactive call. Calls of active or inactive are those of the source. How the source made its calls: active means growth percent below 10; inactive means the rest.

Holding throughout (experiment): NCI-60 one-dose screen, 48 h (100 = growth as untreated, 0 = no growth, -100 = all killed)
Conditions in all cases: 10 µM unless noted

In assay [1] the test system is T-47D breast.
For assay [2], the system named is BT-549 breast.
The subject of assay [3] is MDA-MB-435 melanoma.
For assay [4], the system named is SW-620 colon.
For assay [5], the system named is MCF7 breast.
The test system of assay [6] is HCT-116 colon.
The test system of assay [7] is HCC-2998 colon.
For assay [8], the system named is KM12 colon.

As to `C=C1CC[C@@H]2[C@](C)(COC(C)=O)[C@H](OC(C)=O)CC[C@@]2(C)[C@@H]1CC(Nc1ccc(S(=O)(=O)NC(C)=O)cc1)C1=CCOC1=O` (stereo not given in full), the growth in assay [1] is -3.67% (active); in assay [2] it was -62.6% (active); in assay [3] it was -38.8% (active); in assay [4], -65.6% (active); in assay [5] it was -33.6% (active); in assay [6] it was -63.9% (active). Besides, the growth in assay [7] was -12.7% (active); in assay [8] it was -34% (active).

For the molecule `C=C(CNCCc1ccc(O)cc1)[C@@H]1CC[C@]2(CO)CC[C@]3(C)[C@H](CC[C@@H]4[C@@]5(C)CCC(=O)C(C)(C)[C@@H]5CC[C@]43C)[C@@H]12`, the growth in assay [1] was 42.2%; in assay [2] it was 79.5%; in assay [3], 2.13% (active); in assay [4], -49.8% (active); in assay [5], -1.07% (active); in assay [6] it was -86.1% (active). Moreover, the growth in assay [7] was 17.3%; in assay [8], 1.19% (active).

For the molecule `CN1CCN(Cc2ccc(NC(=O)c3cncc(C#Cc4cnc5ccc(Cl)nn45)c3)cc2C(F)(F)F)CC1`, the growth in assay [1] was 10.4%; in assay [2], -6.27% (active); in assay [3], -10.4% (active); in assay [4], -2.63% (active); in assay [5] it was -2.36% (active); in assay [6], -12.6% (active). Moreover, the growth in assay [7] is -24.4% (active); in assay [8], -0.151% (active).

For the molecule `Cc1ccc(CNc2c3ccccc3nc3ccccc23)cc1`, the growth in assay [1] is 25.1%; in assay [2], 71.3%; in assay [3], 31.2%; in assay [4], 20.2%; in assay [5] it was 9.04% (active); in assay [6], 12%. Moreover, the growth in assay [7] was -2.62% (active); in assay [8], 23.4%.

`O=S(=O)(Oc1ccc(Br)cc1)c1ccc(Cl)cc1`: the growth in assay [1] was 88.5%; in assay [2] it was 99.8%; in assay [3], 104%; in assay [4], 102%; in assay [5] it was 91.7%; in assay [6] it was 98.6%. Moreover, the growth in assay [7] was 83.2%; in assay [8], 99.3%.

As for `CC(=C(c1ccc(OCCN2CCCCC2)cc1)c1ccc(OCCN2CCCCC2)cc1)c1ccc(Cl)cc1`, the growth was -72.6% (active) in assay [1]; -87% (active) in assay [2]; -96.6% (active) in assay [3]; -84.8% (active) in assay [4]; -85.4% (active) in assay [5]; -88.9% (active) in assay [6]. Besides, the growth is -93.4% (active) in assay [7] and -84.9% (active) in assay [8].

With `COc1cnc2c(c1)C(=O)c1c-2n(CCCCl)c(=O)c2ccncc12`, the growth in assay [1] was 28.9%; in assay [2] it was 56.8%; in assay [3], 79.2%; in assay [4], 36.3%; in assay [5], 17.9%; in assay [6], 40.4%. Further, the growth in assay [7] was 75.6%; in assay [8] it was 67.8%.

Turning to `COc1cc(OC)c(C(=O)C(CN(C)C)CN(C)C)cc1OC`, the growth in assay [1] is -17.6% (active); in assay [2], 74.5%; in assay [3], 80.9%; in assay [4], -83.3% (active); in assay [5] it was 10.6%; in assay [6], -65.6% (active). Moreover, the growth was 110% in assay [7] and 111% in assay [8].

As for `Cc1ccc(-c2nc3nc(-c4ccccc4)nc(N4CCCN(S(C)(=O)=O)CC4)c3o2)cc1`, the growth was 92.1% in assay [1]; 94.2% in assay [2]; 34.5% in assay [3]; 44.1% in assay [4]; 65.1% in assay [5]; 24.4% in assay [6]. Further, the growth in assay [7] is 96.6%; in assay [8], 86.8%.

With `O=C(CCCCCNC(=O)c1cc(=O)c(O)co1)Nc1ccccc1`, the growth in assay [1] is 104%; in assay [2] it was 95.9%; in assay [3], 100%; in assay [4] it was 101%; in assay [5], 88.6%; in assay [6], 97.6%. Also, the growth is 101% in assay [7] and 100% in assay [8].

For `Cc1ccc(NC(=O)Cn2c(Br)nc3c2c(=O)n(C)c(=O)n3C)cc1`, the growth was -10.5% (active) in assay [1]; 0.261% (active) in assay [2]; 54.2% in assay [3]; 30% in assay [4]; 13.2% in assay [5]; -21.5% (active) in assay [6]. The growth in assay [7] is 83.7%; in assay [8] it was 63.8%.

`O=C1c2ccccc2C(=O)c2c1c(C(=O)NCc1ccccc1)c1ccccn21`: the growth was 103% in assay [1]; 101% in assay [2]; 103% in assay [3]; 94.2% in assay [4]; 79% in assay [5]; 97.1% in assay [6]. Moreover, the growth was 99.9% in assay [7] and 101% in assay [8].

Consider `COc1ccc2c(c1)c(-c1nc(-c3c[nH]c4ncccc34)cs1)cn2CCO`, for which the growth is 23.4% in assay [1]; 41.7% in assay [2]; 66.5% in assay [3]; 63.1% in assay [4]; 20.1% in assay [5]; 50.9% in assay [6]. The results for the growth in assay [7] and in assay [8] were 58.9% and 20.7%, respectively.

Take `CN(C)CCN1C(=O)c2cccc3c(/C=C/CN4C(=O)c5cccc6cccc(c56)C4=O)ccc(c23)C1=O`: the growth in assay [1] was 97.6%; in assay [2] it was 97%; in assay [3], 89.3%; in assay [4] it was 11.9%; in assay [5] it was -71.6% (active); in assay [6], 9.57% (active). The growth is 36.4% in assay [7] and -79.4% (active) in assay [8].

On to `CSc1nn2c(-c3ccc4ccccc4c3)ccnc2c1C#N`, for which the growth in assay [1] was 18.8%; in assay [2], 44%; in assay [3], -63.6% (active); in assay [4] it was 9.09% (active); in assay [5], 10% (active); in assay [6], -38.1% (active). Also, the growth in assay [7] is 52.2%; in assay [8] it was 5.75% (active).
